According to PubChem BioAssay AID818 (SRMLSC, 2007):
Hit rate of the full screen: of about 140,000 compounds, about 2,100 (1.5%) were called active.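 How the source made its calls: active means viability at or under a set limit, the compound median less 4 SD (cut at about 6% in these data); inactive means the rest.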 The full list was thinned out, with actives kept by preference.

Assay: primary screen for suppressors of beta-catenin knockout HCT116 cell growth, colon tumor, human (AID 818);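 further: 0% = Hyamine 1622 control at 20 µM and 100% = untreated cell control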
Conditions: CellTiter-Glo, 60 h, at 10 µM, stronger effect = lower value

| SMILES | viability |
| --- | --- |
| COc1ccc2c(-c3ccccc3)cc(SCC(=O)N(C)C3CCS(=O)(=O)C3)nc2c1 (stereo not drawn) | 81.2% (inactive) |
| NS(=O)(=O)c1ccc(NC(=O)COC(=O)C2(c3ccc(F)cc3)CCCC2)cc1 | 82.7% (inactive) |
| S=c1[nH]nc(-c2cccnc2)n1/N=C/C(Cl)=C\c1ccccc1 | 10.2% (inactive) |
| C[C@@H](O)c1nc2ccccc2n1N | 96% (inactive) |
| CCOC(=O)c1nn(-c2ccccc2F)c2nc(Nc3ccccc3)cc(=O)n12 | 94.3% (inactive) |
| O=C(/C=C/Sc1ncn[nH]1)c1ccc(Cl)cc1 | 4.54% (active) |
| COc1ccc(O[C@H]2C=C[C@@H](c3ccccc3)O[C@@H]2CO/N=C/C[C@@H]2C=C[C@H](OC(C)=O)[C@@H](COC(C)=O)O2)cc1 | 88.8% (inactive) |
| O=C(NC(Nc1nc2ccc([N+](=O)[O-])cc2s1)(C(F)(F)F)C(F)(F)F)c1ccccc1 | 1.34% (active) |
| O=C(Cc1ccc(Cl)c(Cl)c1)Nc1ccc(SC(F)F)cc1 | 35.8% (inactive) |
| COC(=O)c1c(NC(=O)CN2CCN(S(=O)(=O)c3ccccc3[N+](=O)[O-])CC2)sc2c1CCC(C)C2 (stereo not drawn) | 90.5% (inactive) |
| CSc1nc(N)c(C#N)c(-c2ccccc2Cl)c1C#N | 89.2% (inactive) |
| COc1ccc(C(=O)O/N=C(\N)Cc2ccc(Cl)cc2Cl)cc1OC | 79.8% (inactive) |
| Oc1c(Br)cccc1/C=N/Nc1c(F)c(F)c(F)c(F)c1F | 51% (inactive) |
| N=C(N)SCc1cccc2ccccc12 | 79.3% (inactive) |
| Cc1ccc(SCC(=O)c2sc(-c3ccccc3)nc2C)cc1 | 94.5% (inactive) |
| COc1cccc(CNCCc2c[nH]c3ccccc23)c1OCc1ccccc1F | 0.88% (active) |
| Cc1cc(C)cc(OCC(=O)Nc2nc3ccc([N+](=O)[O-])cc3s2)c1 | 109% (inactive) |
| Cc1cc(Nc2ccccc2)n(C(=O)c2ccc(N)cc2)n1 | 85.7% (inactive) |
| Cc1cccc(CSc2ccc(-c3cccs3)nn2)c1 | 75.7% (inactive) |
| CC(C)CCNC(=O)c1cccnc1Sc1ccccc1 | 96.4% (inactive) |
| N#C/C(=C(/O)COc1cccc2ccccc12)c1nc2ccccc2[nH]1 | 79.3% (inactive) |

| SMILES | viability |
| --- | --- |
| O=C(/C=C/c1ccc(Cl)cc1Cl)NCc1ccco1 | 102% (inactive) |
| O=C(COC(=O)Cc1ccc(Br)cc1)Nc1c(F)c(F)c(F)c(F)c1F | 94.5% (inactive) |
| Cc1nc(-c2ccc(NC(=O)c3cccs3)cc2)cs1 | 67% (inactive) |
| O=C(O)c1ccccc1-c1ccccc1C(=O)Nc1cccc2ccccc12 | 90.2% (inactive) |
| Cc1cccc(NC(=O)NC(=S)NC(=O)c2ccccc2)c1 | 102% (inactive) |
| O=C(CC(O)(C(F)(F)F)C(F)(F)F)Nc1ccc(Cl)c(Cl)c1 | 2.26% (active) |
| CC(=O)CCC(=O)c1ccc2ccccc2c1 | 99.5% (inactive) |
| N=c1n(CCc2ccccc2)c2ccccc2n1Cc1ccccc1F | 3.71% (active) |
| COc1cccc(-n2c(SCC(=O)c3c[nH]c4ccccc34)nc3ccccc3c2=O)c1 | 73.3% (inactive) |
| COc1cc(OC)cc(C(=O)N[C@H](C(=O)OCC(=O)NC(C)c2ccccc2)C(C)C)c1 (stereo partly drawn) | 83.7% (inactive) |
| CCOC(=O)c1cc2n(c1C)-c1ccccc1C2=O | 90.9% (inactive) |
| CCc1nccn1S(=O)(=O)c1cccc([N+](=O)[O-])c1 | 96.5% (inactive) |
| Cc1cccc(NC(=O)Cn2c(=O)n(Cc3ccccc3)c(=O)c3c(C)c(C)sc32)c1 | 77% (inactive) |
| COC(=O)C1NN=C(C(=O)c2ccc(Br)cc2)C1c1cccc(Br)c1 (stereo not drawn) | 96.8% (inactive) |
| Cc1ccc(C)c(NC(CC(=O)c2ccccc2)C(=O)OCC(=O)c2cccs2)c1 (stereo not drawn) | 86.5% (inactive) |
| CCN(C(=O)COc1cccnc1[N+](=O)[O-])C1CCS(=O)(=O)C1 (stereo not drawn) | 85.6% (inactive) |
| CN=C1S/C(=C\c2ccc(Sc3ccc(Cl)cc3)o2)C(=O)N1C | 96.9% (inactive) |
| CSCCC(NC(=O)COc1ccccc1)C(=O)Nc1ccc(C)cc1 (stereo not drawn) | 99.2% (inactive) |
| CCOc1ccccc1C1CC(c2cccc(NS(C)(=O)=O)c2)=NN1C(=O)c1ccccc1 (stereo not drawn) | 79.6% (inactive) |
| c1ccc2[nH]c(NCCN3CCOCC3)nc2c1 | 92% (inactive) |
| CCC(C(=O)OCC(=O)Nc1ccccc1-c1ccccc1)c1ccccc1 (stereo not drawn) | 92.8% (inactive) |

| SMILES | viability |
| --- | --- |
| COc1ccc(/C=C(/CC(=O)Nc2ccc(C)cc2)c2nc3ccccc3s2)cc1 | 73% (inactive) |
| O=C(Nc1cc(C(F)(F)F)ccc1Cl)C(=O)N1CCCCC1 | 99.1% (inactive) |
| CCNS(=O)(=O)c1ccc(NC(=O)c2cncc(Br)c2)cc1 | 97.6% (inactive) |
| O=C(NN1C(=O)C2C3C=CC(C3)C2C1=O)c1ccco1 (stereo not drawn) | 93.7% (inactive) |
| Oc1c(CN2CCN(c3ccc(F)cc3)CC2)cc(Cl)c2cccnc12 | 3.91% (active) |
| COc1ccc(/C=C/C(=O)c2cc(Br)ccc(=O)c2O)cc1 | 11.3% (inactive) |
| COc1ccc(NC(=S)N2CCCC(CO)C2)c(OC)c1 (stereo not drawn) | 100% (inactive) |
| Cc1cccc(-n2c(C)cc(/C=N\NC(=O)c3cccs3)c2C)c1 | 60.6% (inactive) |
| O=c1c2sccc2nc(SCc2cc(=O)n3ccccc3n2)n1-c1ccc(Br)cc1 | 59.1% (inactive) |
| C/C(O)=C\c1nc(=O)c2c(C)cc(C)nc2n1-c1ccccc1 | 2.41% (active) |
| COC(=O)c1sc2ncccc2c1OCc1ccc(Cl)cc1Cl | 67.4% (inactive) |
| Cc1ccc(C)c(NC(=O)CCC(=O)NNC(=O)c2cccs2)c1 | 96.8% (inactive) |
| CC(=O)c1sc(NC(=O)c2cccc3ccccc23)nc1C | 87.1% (inactive) |
| CCN1/C(=C/c2ccc3ccc(C)cc3[n+]2CC)Sc2ccccc21 | 2.41% (active) |
| CCCOC(=O)c1c(NC(=O)c2cnn3c2NC(c2ccccc2)CC3C(F)(F)F)sc2c1CCCC2 (stereo not drawn) | 61% (inactive) |
| Cc1csc(NC(=O)NC2(C(F)(F)F)Oc3ccccc3O2)n1 | 5.7% (active) |
| O=C(Nc1cccc(Cl)c1)Nc1ccccc1NS(=O)(=O)c1cccs1 | 71.1% (inactive) |
| CC(NC(=O)C(=O)NN=C1CCC(C(C)(C)C)CC1)c1ccccc1 (stereo not drawn) | 98.5% (inactive) |
| O=C1/C(=C\c2ccccc2Cl)SC(=S)N1CCC(=O)N1CCCc2ccccc21 | 4.79% (active) |
| O=C(/C=C/c1ccc(Cl)cc1Cl)c1cccnc1 | 0.88% (active) |
| CCCCCC(=O)Nc1ccc(C(=O)N/N=C/c2ccc([N+](=O)[O-])cc2)cc1 | 4.26% (active) |
